Pf apPOL inh: Pf-apPOL inhibitors, biochemical, fluorescence. Recombinant Pf-apPOL, molecular beacon fluorescence, 1.5 h. inhibition, % at 10 µM. 210,000 tested, 0.25% active
mHTT CaM bind: mutant huntingtin-calmodulin interaction inhibitors – biochemical, AlphaScreen, primary screen. AlphaScreen His-mHTT/GST-CaM binding, luminescence. P42858. inhibition, % at 15 µM. AID 1671202, 2021. 190,000 tested, 3.6% active;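 further: 0% = both proteins with DMSO and 100% = one protein alone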
An asterisk follows results filed as active; x = not tested or not shown. Sampled rows, rich in hits. Any-hit rate of the full collection: about 3.6%. No stated cut-off is given here; in the data, active means inhibition above about 50%; inactive means the rest.

SMILES | Pf apPOL inh | mHTT CaM bind
CCC(=O)Nc1cccc(-c2noc(C3CCN(C(=O)c4cccc(N(C)C)c4)CC3)n2)c1 | -2 | 28
Cc1ccc(Nc2cc(C)nc3ccnn23)cc1 | 1 | -5
O=C(C=Cc1ccc2c(c1)OCO2)NCC1COC2(CCCCC2)O1 (stereo not drawn) | -12 | 1
COc1ccc(NC(=O)C2C(C=C(Cl)Cl)C2(C)C)cc1 (stereo not drawn) | -6 | -36
O=c1[nH]c2ccc(Br)cc2c(-c2ccccc2)c1C1=NOC(c2ccccc2)C1 (stereo not drawn) | 0 | 15
Cc1ccc(NC(=O)N2CCn3c(C)ccc3C2C(C)C)cc1C (stereo not drawn) | -4 | 6
O=C(O)c1n[nH]nc1C(=O)O | x | 63*
Cc1cc(=O)n(C(NC(=O)c2ccccc2)C(=O)c2ccccc2)cn1 (stereo not drawn) | -2 | -3
Cc1ccc2c(c1)NC1(CCN(C(=O)c3cccc(F)c3)CC1)c1cccn1-2 | 1 | 62*
Cc1cccc(S(=O)(=O)N2CCC(c3nc(CNC(=O)C4CCC4)cs3)CC2)c1 | -6 | 17
Cc1n[nH]c(C)c1Sc1ccccc1N=Cc1cc(Cl)ccc1O | -6 | 31
O=C1OC(c2cccc(Cl)c2)=N/C1=C\c1cccc(Br)c1 | 44 | 15
COc1ccc(C(=O)N2CCCC(COc3ccc(C(=O)N4CCCC4)cc3)C2)cc1 (stereo not drawn) | 7 | 16
O=C(/C=C/c1ccco1)c1ccc(NC(=O)c2ccco2)cc1 | -2 | 93*
COc1ccc(C2CC(=O)c3c(O)cc(O)cc3O2)cc1O (stereo not drawn) | 0 | x
Cc1ccc(C2CC(c3cccc(Cl)c3)n3nnnc3N2)cc1C (stereo not drawn) | 1 | -5
Fc1ccc(CN2CCc3nc(N4CCN(c5ccc(F)cc5)CC4)ncc3C2)cc1 | -6 | 0
COc1ccccc1CNS(=O)(=O)c1ccc2[nH]c3c(c2c1)CCCCC3 | -5 | 98*
COc1ccc(C(NC(=O)c2ccccc2)c2ccc3cccnc3c2O)cc1 (stereo not drawn) | 3 | 100*
CCCn1cc(S(=O)(=O)Nc2cccc(C)c2)c2cccnc21 | 1 | -1
CCOc1ccc(C2C3=C(CCCC3=O)NC3=C2C(=O)c2ccccc23)cc1 (stereo not drawn) | -4 | 74*
CCN(CC)CCCNC(=O)CSc1nc2nc(C)c(Cc3ccccc3)c(C)n2n1 | -2 | 5
CC(=O)Nc1nc(C)c(-c2csc(Nc3ccc([N+](=O)[O-])cc3)n2)s1 | -16 | 32
Cn1nc(C(=O)NCc2ccc(F)cc2)c2c1CCN(C(=O)COc1ccc(F)cc1)C2 | -9 | 81*
O=[N+]([O-])c1ccc(-c2csc(Nc3cc(Cl)cc(Cl)c3)n2)cc1 | 0 | 2
SMILES | Pf apPOL inh | mHTT CaM bind
Cc1ccc2cccc(SCc3nc(N)nc(Nc4ccccc4)n3)c2n1 | -12 | 61*
Cn1c(N2CCC(C(=O)Nc3ccccc3)CC2)cc(=O)n(C)c1=O | -1 | 42
Cc1ccc(-n2nc(C)c3sc(N4CCCN(C(=O)c5ccoc5)CC4)nc32)cc1 | -2 | 30
Cc1ccc(C(=O)N2CCN(c3nc(CN4CCC(C)CC4)cs3)CC2)cc1 | -3 | 7
O=C(Nc1cccc(F)c1)C1CC(=O)N(CCc2c[nH]c3ccc(Cl)cc23)C1 (stereo not drawn) | 2 | 66*
CCc1cccc(NC(=O)N2CCN(C3=CC4=NC(C)CN4C=N3)CC2)c1 (stereo not drawn) | -1 | 1
N#Cc1c([N+](=O)[O-])cc([N+](=O)[O-])cc1S(=O)(=O)Cc1ccccc1 | -3 | 79*
COc1ccc(C(=O)Nc2c3c(nn2-c2cccc(C)c2)CSC3)cc1OC | -4 | 45
Cc1oc(C2CCN(C(=O)c3cccc(C(F)(F)F)c3)CC2)nc1C(=O)N1CCCCC1 | 1 | 11
COc1ccc(I)cc1S(=O)(=O)n1nnc2ccccc21 | -11 | 89*
COc1ccc(OC)c(NC(=O)c2c(NC(=O)CN3CCCC(C)C3)sc3c2CCC3)c1 (stereo not drawn) | -10 | -3
CCOc1ccc(NC(=O)C(=O)NCCN2CCN(C(=O)c3ccc([N+](=O)[O-])cc3)CC2)cc1 | -30 | 0
COc1ccc(OC)c(C2SCCN2S(=O)(=O)c2ccc(C)c([N+](=O)[O-])c2)c1 (stereo not drawn) | 4 | 7
Clc1ccc(C2=CC(c3cccc(Br)c3)n3nnnc3N2)cc1 (stereo not drawn) | 2 | 13
Cc1ccc(Nc2c(-c3nc(C)no3)cnc3nc(C)ccc23)c(C)c1 | 3 | 44
Cc1nc(N(C)Cc2ccccc2)c2cc(C)sc2n1 | 0 | -17
CC1=NN(C(=O)Cc2ccccc2)C(O)(c2ccc(Br)cc2)C1 (stereo not drawn) | -1 | 16
CCCn1cc2c3c(cccc31)CN(C(=O)c1ccc(OC)cc1)CC2 | -3 | 78*
CCOc1cc(/C=C2\C(=O)Nc3ccc(Br)cc32)c(Br)cc1OC | 4 | 40
Cc1cccc(N2CCN(C(=O)c3ccc4c(=O)n5c(nc4c3)SCC5)CC2)c1C | -8 | 2
Cc1ccc(S(=O)(=O)N2CCC(c3noc(-c4ccccc4)n3)CC2)cc1Cl | -2 | -3
CC1C(=O)N(Cc2cn(Cc3ccco3)nn2)CCS(=O)(=O)N1Cc1ccc(-c2ccccc2)cc1 (stereo not drawn) | -1 | 63*
O=C(/C=C/c1ccc(Cl)cc1Cl)Nc1ccccc1F | -12 | -14
COc1ccc(S(=O)(=O)N2CCCOC2CNC(=O)C(=O)NC2CCCCC2)cc1 (stereo not drawn) | -1 | -2
COc1cc(/C=C2/SC(c3ccccc3)=NC2=O)cc(Br)c1O | 2 | 96*
SMILES | Pf apPOL inh | mHTT CaM bind
COc1cc(-c2nc3cc(C(C)(C)C)ccc3o2)ccc1O | 2 | 56*
O=C(NCCN1CCN(C(=O)c2cc(-c3ccco3)on2)CC1)c1ccsc1 | 13 | -9
CN(C)CC(C)(C)CNC1CCN(C)CC1 | 0 | -8
Nc1ccc(C23CC4CC(C2)CC(c2ccc(N)cc2)(C4)C3)cc1 | -8 | 84*
COc1ccccc1NC(=O)c1cc2c(n1C)CCN(Cc1ccc(C)cc1)C2 | -4 | 25
CCN(C)c1ccc(/C=C2/C(=O)N(c3cccc(Br)c3)N=C2C)cc1 | -1 | 90*
COc1ccc(-c2ccc(CN3C(C(C)C)C(=O)N(Cc4cn(CCC5OCCCO5)nn4)CCS3(=O)=O)cc2)cc1OC (stereo not drawn) | 5 | 44
CC1CCc2cc(F)cc3c(O)c(C(=O)NCCCN(C)C)c(=O)n1c23 (stereo not drawn) | -66 | 99*
Cc1cc(OCC(=O)N2N=C3CCCCC3C2(O)C(F)(F)F)ccc1Cl (stereo not drawn) | 3 | 80*
Cc1ccc(N=C2C(=O)N(CN3CCOCC3)c3ccccc32)cc1C | 7 | 58*
COc1ccc(OC)c(CN2CCc3nc(N4CCCC4)ncc3C2)c1 | 7 | 0
FC(F)C(F)(F)C1=CC(c2ccccc2)=NCCN1 | -3 | -2
Cn1c(N2CCC(C(=O)NCc3ccccc3)CC2)cc(=O)n(C)c1=O | 2 | 27
COc1cc(OC)c(CNc2ccc3cn[nH]c3c2)cc1Br | -3 | 55*
